{"source": "the supplement of paper PMC8728848", "binders": {"B1": {"name": "FaeGac (Escherichia coli) (protein)", "chain": "WMTGDFNGSVDIGGSITADDYRQKWEWKVGTGLNGFGNVLNDLTNGGTKLTITVTGNKPILLGRTKEAFATPVTGGVDGIPHIAFTDYEGASVVLRKPDGETNKNGLAYFVLPMKNAGGTKVGSVKVNASYAGVLGRGGVTSADGELLSLFADGLSSIFYGGLPRGSELSAGSAAAARTKLFGSLSRDDILGQIQRVNANVTSLVDVAGSYRENMEYTDGNVVSAAYALGIANGQTIEATFNQAVTTSTQWSAPLNVAITYY"}}, "test_in_all_cases": "glycan array binding signal (z-score within array); higher = stronger binding", "conditions_in_all_cases": "glycan notation: IUPAC condensed, linker removed", "key": {"[1]": {"target": "Fuc(a1-3)[Gal(b1-4)]GlcNAc", "method_in_brief": "(§1)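 Columns mapping to the same glycan were averaged after glycan names were converted to IUPAC-condensed notation. The data come from 3228 arrays in the Consortium for Functional Glycomics database, limited to those with an available protein sequence. Binding is reported as a within-array Z-score averaged across arrays of one protein sequence and across linkers.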"}, "Gal(a1-3)Gal(b1-3)GlcNAc": {"target": "Gal(a1-3)Gal(b1-3)GlcNAc", "method_in_brief": "as §1"}, "[2]": {"target": "Gal(b1-4)GlcNAc(b1-3)Gal(b1-4)GlcNAc", "method_in_brief": "as §1"}, "Gal3S6S(b1-4)GlcNAc6S": {"target": "Gal3S6S(b1-4)GlcNAc6S", "method_in_brief": "as §1"}, "Glc(a1-4)Glc": {"target": "Glc(a1-4)Glc", "method_in_brief": "as §1"}, "Glc(a1-6)Glc(a1-6)Glc": {"target": "Glc(a1-6)Glc(a1-6)Glc", "method_in_brief": "as §1"}, "Glc(b1-4)Glc": {"target": "Glc(b1-4)Glc", "method_in_brief": "as §1"}, "GlcA(b1-3)Gal": {"target": "GlcA(b1-3)Gal", "method_in_brief": "as §1"}, "[3]": {"target": "GlcNAc(a1-3)Gal(b1-4)GlcNAc", "method_in_brief": "as §1"}, "[4]": {"target": "Man(a1-2)Man(a1-2)Man(a1-6)[Man(a1-3)]Man", "method_in_brief": "as §1"}, "[5]": {"target": "Man(a1-2)Man(a1-3)[Man(a1-6)]Man(a1-6)[Man(a1-2)Man(a1-3)]Man(b1-4)GlcNAc(b1-4)GlcNAc", "method_in_brief": "as §1"}, "[6]": {"target": "Neu5Ac(a2-3)Gal(b1-3)[Fuc(a1-4)]GlcNAc", "method_in_brief": "as §1"}, "Neu5Ac(a2-3)Gal(b1-4)Glc": {"target": "Neu5Ac(a2-3)Gal(b1-4)Glc", "method_in_brief": "as §1"}, "[7]": {"target": "Neu5Ac(a2-3)[GalNAc(b1-4)]Gal(b1-4)GlcNAc", "method_in_brief": "as §1"}, "[8]": {"target": "Neu5Gc(a2-3)Gal(b1-3)GlcNAc", "method_in_brief": "as §1"}}, "note": "Only a selection was taken, and the strongest signals are over-represented in it overall.", "data": [{"binder": "B1", "values": [{"measurement": "glycan array binding signal (z-score)", "setting": "[1]", "value": -0.598}, {"measurement": "glycan array binding signal (z-score)", "setting": "Gal(a1-3)Gal(b1-3)GlcNAc", "value": -0.126}, {"measurement": "glycan array binding signal (z-score)", "setting": "[2]", "value": -0.084}, {"measurement": "glycan array binding signal (z-score)", "setting": "Gal3S6S(b1-4)GlcNAc6S", "value": 1.17}, {"measurement": "glycan array binding signal (z-score)", "setting": "Glc(a1-4)Glc", "value": 5.96}, {"measurement": "glycan array binding signal (z-score)", "setting": "Glc(a1-6)Glc(a1-6)Glc", "value": 6.71}, {"measurement": "glycan array binding signal (z-score)", "setting": "Glc(b1-4)Glc", "value": 4.43}, {"measurement": "glycan array binding signal (z-score)", "setting": "GlcA(b1-3)Gal", "value": -0.705}, {"measurement": "glycan array binding signal (z-score)", "setting": "[3]", "value": 0.229}, {"measurement": "glycan array binding signal (z-score)", "setting": "[4]", "value": 3.1}, {"measurement": "glycan array binding signal (z-score)", "setting": "[5]", "value": 0.527}, {"measurement": "glycan array binding signal (z-score)", "setting": "[6]", "value": 0.445}, {"measurement": "glycan array binding signal (z-score)", "setting": "Neu5Ac(a2-3)Gal(b1-4)Glc", "value": -0.81}, {"measurement": "glycan array binding signal (z-score)", "setting": "[7]", "value": -0.863}, {"measurement": "glycan array binding signal (z-score)", "setting": "[8]", "value": -0.826}]}]}
